The whole screen tested about 31,000 compounds, of which about 360 (1.2%) were called active. Not shown: some 8% with an inconclusive outcome. Calls come from the whole dose curve. Only a selection was taken, and actives are over-represented in it overall.
% is set by controls: 0 for no effect and ±100 for the full control effect; potency is the fitted concentration of half-maximal effect.

The target in the assay is Polyprotein P1234 (Chikungunya virus (strain S27-African prototype)) (UniProt Q8JUX6). The assay is described as follows: Primary qHTS for inhibitors of NSP2Pro chikungunya virus (CHIKV). Note: nearly all actives have a fitted effect of over 60% in size. The following applies: FRET peptide cleavage, fluorescence 1 h; series mostly up to 24.9 µM; activity change, negative = inhibition: at the top concentration. From the text: PI: Natalia J. Martinez Ph.D. National Center for Advancing Translational Sciences (NCATS), National Institute of Health (NIH), Rockville, Maryland Chikungunya virus (CHIKV) is a mosquito-borne RNA virus that has emerged as one of the most important global arboviral threats in the last decade. Although the first CHIKV vaccine has recently been FDA approved for use in healthy adults at increased risk, to date, there are no available antiviral drugs for CHIKV infection. CHIKV nsP2 protease plays a crucial role in the processing of the viral polypeptide precursor to release enzymes required for viral replication, thus making it a promising drug target for antiviral discovery. Here, we established a high-throughput pipeline to identify small molecule inhibitors of nsP2 proteolytic activity. The pipeline is composed of a suite of 1,536-well in vitro assays to support quantitative high-throughput (qHTS) screening campaigns. Specifically, we developed a fluorescence resonance energy transfer (FRET)-based assay using a fluorogenic peptide substrate encompassing an endogenous cleavage site and purified recombinant protease domain (nsP2pro). Using this assay, we interrogated ~37,000 small molecules, including those in drug repurposing libraries as well as chemically diverse and medicinal chemistry-friendly compounds. Hits were selected for follow-up validation against full-length nsP2 and an additional peptide. FRET-based 1,536-well assays for papain, hepatitis C virus NS3-4A, and human furin proteases were implemented to characterize compound selectivity. […] Novel compounds were identified to be potential nsP2 inhibitors and molecular docking analyses were performed to explain the binding mode of selected hits. In vitro antiviral activity was evaluated for a subset of compounds using a high-throughput CHIKV infection assay. To our knowledge, the pipeline presented here is unprecedented for CHIKV antiviral discovery research.
Sequence of Polyprotein P1234 (Chikungunya virus (strain S27-African prototype)) (Q8JUX6 whole entry, looked up): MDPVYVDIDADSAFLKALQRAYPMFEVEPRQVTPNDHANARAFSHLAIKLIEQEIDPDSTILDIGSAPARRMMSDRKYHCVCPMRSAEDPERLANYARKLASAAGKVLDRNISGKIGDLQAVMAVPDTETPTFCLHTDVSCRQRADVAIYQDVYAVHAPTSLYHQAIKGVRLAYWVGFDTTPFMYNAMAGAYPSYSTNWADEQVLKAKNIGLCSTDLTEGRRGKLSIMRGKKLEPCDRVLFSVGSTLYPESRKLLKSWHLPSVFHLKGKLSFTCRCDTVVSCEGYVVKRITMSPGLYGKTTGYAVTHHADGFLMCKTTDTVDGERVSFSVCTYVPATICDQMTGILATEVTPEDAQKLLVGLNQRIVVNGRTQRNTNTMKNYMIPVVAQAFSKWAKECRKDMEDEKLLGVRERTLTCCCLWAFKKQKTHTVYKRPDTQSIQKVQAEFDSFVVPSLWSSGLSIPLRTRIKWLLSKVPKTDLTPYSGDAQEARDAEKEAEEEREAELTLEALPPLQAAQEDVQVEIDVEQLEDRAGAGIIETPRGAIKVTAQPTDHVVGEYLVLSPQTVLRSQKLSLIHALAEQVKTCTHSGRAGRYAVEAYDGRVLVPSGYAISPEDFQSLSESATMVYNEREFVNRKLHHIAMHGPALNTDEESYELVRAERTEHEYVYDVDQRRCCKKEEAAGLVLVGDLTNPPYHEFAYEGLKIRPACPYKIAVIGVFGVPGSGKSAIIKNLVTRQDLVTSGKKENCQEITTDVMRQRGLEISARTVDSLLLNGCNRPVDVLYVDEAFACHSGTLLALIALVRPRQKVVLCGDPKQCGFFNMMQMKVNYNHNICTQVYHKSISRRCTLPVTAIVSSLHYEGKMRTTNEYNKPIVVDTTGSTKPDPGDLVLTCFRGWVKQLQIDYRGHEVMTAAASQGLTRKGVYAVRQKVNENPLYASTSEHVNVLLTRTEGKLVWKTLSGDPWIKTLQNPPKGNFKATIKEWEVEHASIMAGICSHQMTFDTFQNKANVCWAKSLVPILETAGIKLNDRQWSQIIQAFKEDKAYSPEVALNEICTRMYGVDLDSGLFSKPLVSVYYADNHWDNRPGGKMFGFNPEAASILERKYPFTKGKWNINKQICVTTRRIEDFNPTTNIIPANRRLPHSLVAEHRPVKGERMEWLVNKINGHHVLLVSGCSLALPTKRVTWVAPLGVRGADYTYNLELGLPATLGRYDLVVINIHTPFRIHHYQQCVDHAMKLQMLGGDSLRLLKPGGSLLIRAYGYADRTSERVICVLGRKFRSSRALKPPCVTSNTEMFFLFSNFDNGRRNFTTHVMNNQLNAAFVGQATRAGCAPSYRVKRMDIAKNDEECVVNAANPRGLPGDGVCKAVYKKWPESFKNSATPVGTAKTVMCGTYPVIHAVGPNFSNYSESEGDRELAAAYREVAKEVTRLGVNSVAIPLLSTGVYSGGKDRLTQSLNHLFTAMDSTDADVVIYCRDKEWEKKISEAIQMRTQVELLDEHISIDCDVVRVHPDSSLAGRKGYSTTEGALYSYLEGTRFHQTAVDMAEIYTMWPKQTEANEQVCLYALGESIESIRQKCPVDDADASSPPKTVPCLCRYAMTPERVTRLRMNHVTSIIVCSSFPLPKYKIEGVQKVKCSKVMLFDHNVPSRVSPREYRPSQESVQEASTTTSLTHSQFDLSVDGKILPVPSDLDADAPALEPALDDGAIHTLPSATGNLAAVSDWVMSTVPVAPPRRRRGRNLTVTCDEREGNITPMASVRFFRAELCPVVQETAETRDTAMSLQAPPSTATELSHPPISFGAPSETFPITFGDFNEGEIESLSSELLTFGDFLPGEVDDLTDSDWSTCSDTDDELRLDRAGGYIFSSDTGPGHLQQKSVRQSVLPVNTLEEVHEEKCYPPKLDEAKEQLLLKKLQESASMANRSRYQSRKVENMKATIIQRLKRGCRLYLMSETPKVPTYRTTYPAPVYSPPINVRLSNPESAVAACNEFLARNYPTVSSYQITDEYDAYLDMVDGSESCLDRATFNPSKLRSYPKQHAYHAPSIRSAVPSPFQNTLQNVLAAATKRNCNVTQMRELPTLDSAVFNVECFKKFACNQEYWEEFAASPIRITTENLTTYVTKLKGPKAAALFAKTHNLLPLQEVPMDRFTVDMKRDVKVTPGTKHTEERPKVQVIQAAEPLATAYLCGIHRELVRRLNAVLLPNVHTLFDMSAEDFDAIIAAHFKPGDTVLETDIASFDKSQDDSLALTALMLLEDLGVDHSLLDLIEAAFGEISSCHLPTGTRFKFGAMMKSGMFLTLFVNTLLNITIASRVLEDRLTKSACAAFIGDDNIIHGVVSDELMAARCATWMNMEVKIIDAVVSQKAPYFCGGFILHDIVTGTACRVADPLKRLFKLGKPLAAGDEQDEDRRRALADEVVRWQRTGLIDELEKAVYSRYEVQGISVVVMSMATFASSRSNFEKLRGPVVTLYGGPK
PROTOCOL TABLE (as described by Inglese J, Shamu CE and Guy RK. 2007) SEQUENCE No. (e.g., 1, 2, 3, etc.); […] (e.g., Cells, Incubation, Reagent, etc.); VALUE; DESCRIPTION. 1; Control / Compound; 20 nL; Echo 655 acoustic dispenser, Greiner 1536-well solid bottom black plate. 2; Enzyme; 4 uL; BioRAPTR FRD liquid dispenser (Beckman Coulter). 3; Incubation; 15 min; room temperature. 4; Reagent; 4 uL; 2.5 uM Peptide 2 substrate. 5; Incubation; 1 hr; room temperature. 6; Detection; Fluorescence; WiewLux microplate reader (PerkinElmer), 525 nm excitation, 598/25 nm emission. NOTES (numbers refer to sequence numbers above). 1. Briefly, 20 nL DMSO, positive control ZnAc (20nM final concentration), and test compounds were transferred into a 1,536-well solid bottom black plate (789176-F, Greiner One) via Echo 655 acoustic dispenser (Beckman Coulter). For primary screens, compounds were tested at 7 concentrations, 1:3 dilution points ranging from 25 uM to 34 nM. Follow-up confirmatory screens were carried out at 11 concentrations, 1:3 dilution points from 25 uM to 0.42 nM. 2. Four uL nsP2pro enzyme mix (150 nM final concentration) in 10 mM Tris-HCl pH 8.0 with 0.01% Tween 20 assay buffer was dispensed into the plate using a BioRAPTR FRD liquid dispenser (Beckman Coulter). 3. The plate was incubated at room temperature (protected from light) for 15 min 4. Four microliter of peptide 2 substrate (2.5 uM final concentration) in assay buffer was added to the plate. 5. After 1 hour, plates were immediately read on a ViewLux high-throughput CCD imager (Exposure = 10 sec, Gain = High, Speed = Slow, Binning = 2X). The above assay was also incorporated in the NCATS HTS facility41, which allowed for robotic liquid and compound dispensing, microplate handling, and fluorescence reading.. REFERENCE: Inglese J, Shamu CE and Guy RK, Reporting data from high throughput screening of small molecule libraries, Nature Chemical Biology, 2007, 3(8): 438-441. doi.org/10.1038/nchembio0807-438.
Background: In qHTS, concentration-response curves come from the screen itself.
On to `Cc1ccc(OCCn2c(CCNC(=O)c3ccccc3)nc3ccccc32)cc1`, for which the “activity change, negative = inhibition” value is -8.68% (inactive). On the same count and under the same terms, next, `N#Cc1ccc(-c2ccc(NC(=O)c3cccs3)cn2)cc1`: 4.86% (inactive). Turning to `CCC(=O)N1N=C(c2ccc(OC)cc2)CC1c1cn(-c2ccccc2)nc1-c1cccs1` (configuration not stated), the “activity change, negative = inhibition” value is -18.6% (inactive).

As for `COc1ccc(Cc2ncc3c(n2)CN(C(=O)c2ccc(OC)c(O)c2)C3)cc1`, the “activity change, negative = inhibition” value was 4.72% (inactive). In the case of `CCOC(=O)C1CCCN(CC(=O)Nc2cc(C)c3c(=O)oc4ccccc4c3n2)C1` (configuration not stated), the “activity change, negative = inhibition” value was -8% (inactive).

In the case of `COc1ccc(Cc2nc3ccc(C(=O)NCc4ccccc4Cl)cc3o2)cc1`, the “activity change, negative = inhibition” value was -15.7% (inactive).

Turning to `CCOc1ccc(N(Cc2ccccc2)C(=O)c2nc(S(C)(=O)=O)ncc2Cl)cc1`, the Potency is 5.01 µM (active). Regarding `Cc1nn(Cc2ccccc2Cl)c(C)c1CN(C)CC(O)COc1ccc(Cl)cc1` (configuration not stated), the “activity change, negative = inhibition” value is 0.58% (inactive). For `CN(Cc1ccccc1)C(=O)c1cn(C)c2ccc(S(=O)(=O)N(C)C3CCCCC3)cc2c1=O`, the “activity change, negative = inhibition” value is -8.33% (inactive).

Take `CCOC(=O)c1cc2c(=O)n3ccccc3nc2n(CCCOC)c1=NC(=O)C(C)Oc1ccccc1` (configuration not stated): the molecule was classed as inactive.

Consider `COc1ccc(CN2CCN(CCCSc3cc(C(C)(C)C)c(O)c(C(C)(C)C)c3)CC2)c(OC)c1OC`, for which the “activity change, negative = inhibition” value was 11.3% [at 5.1 µM] (inactive). Turning to `C[C@@H]1[C@H](O)[C@@H]2OC(=O)C3=C2[C@H](CCC3)[C@@]12C[C@@H](c1ccoc1)OC2=O`, the Potency is 5.44 µM (active). `Cc1ccc(NC(=O)CSc2nc3c(c(=O)[nH]2)CN(Cc2ccc4c(c2)OCO4)CC3)cc1C`: the “activity change, negative = inhibition” value was -21.7% (inactive).

`CNC(=O)[C@@H](Cc1ccccc1)N1CCC[C@H]1C(=O)NCC1CC1`: the activity change, negative = inhibition was -2.23% [at 39.2 µM] (inactive).

On to `C=CC1C(OC2OC(CO)C(O)C(O)C2O)OC=C(C(=O)OC)C1CC1CC(=O)CC(CCc2ccc(O)cc2)O1` (configuration not stated), for which the “activity change, negative = inhibition” value is 7.34% [at 10 µM] (inactive). For `CCc1nc(-c2ccc(OC3CCN(C(=O)Cc4c[nH]c5ccccc45)C3)cc2)no1` (configuration not stated), the “activity change, negative = inhibition” value is -4.97% (inactive). Take `CCOC(=O)N1CCc2c(sc3c2c(=O)n(Cc2ccccc2)c(=O)n3CC(=O)Nc2cccc(C)c2)C1`: the “activity change, negative = inhibition” value was -10.2% (inactive).

As to `COc1cc(C(CC(=O)NCCC(C)C)N2Cc3ccccc3C2=O)cc(OC)c1OC` (configuration not stated), the “activity change, negative = inhibition” value is -20.7% (inactive). In the case of `C=C1C(=O)OC2C=C(C)CC/C=C(\CO)CC(O)C12` (configuration not stated), the “activity change, negative = inhibition” value was 7.09% (inactive).

Take `COc1ccc(C2CC(=O)N(Cc3ccccc3C)c3c2c(C)nn3-c2nc(C)cc(C)n2)c(OC)c1` (configuration not stated): the “activity change, negative = inhibition” value is -7.48% (inactive). Take `CCOCCCNC(=O)c1cc2c(=O)n3ccccc3nc2s1`: the “activity change, negative = inhibition” value was -12% (inactive). With `CC(C)(C)c1cc(C(=O)O)c(NC(=O)Nc2ccc3[nH]ncc3c2)s1`, the call was inactive. For `CCc1ccc(C(=O)CC2(O)C(=O)N(CCc3ccccc3)c3ccc(Br)cc32)cc1` (configuration not stated), the “activity change, negative = inhibition” value was -13.5% (inactive). The same measure, in the same setting: as for `Cc1ccccc1-c1nc(NCc2ccc(-c3cccnc3)cc2)c2ccccc2n1`, the figure is -3.76% (inactive). On to `COc1ccc(C2=NS(=O)(=O)N(C)C(C(=O)NC(C)c3ccccc3)=C2)cc1` (configuration not stated), for which the “activity change, negative = inhibition” value is -13.3% (inactive). `CC(C)c1nccn1CCCNc1nc(-c2ccncc2)nc2c1cnn2C`: the “activity change, negative = inhibition” value was -1.75% (inactive).

On to `CC(C)NC(=O)NCC1Cn2cccc2C(=O)N1Cc1ccccc1` (configuration not stated), for which the “activity change, negative = inhibition” value is -12.1% (inactive).

For `Cc1ccc(C2CCN(C(=O)c3cnn(-c4ccccc4Cl)c3C3CCN(C(=O)OC(C)(C)C)CC3)C2)cc1` (configuration not stated), the “activity change, negative = inhibition” value was -9.46% (inactive). Consider `O=C(CC1N=C2c3ccccc3N=C(SCc3cccc(Cl)c3)N2C1=O)NCc1ccc2c(c1)OCO2` (configuration not stated), for which the molecule was classed as inactive. Same read-out and setting: as for `O=C1C(F)N([S+](=O)([O-])c2ccc3c(c2)OCCO3)CCN1[S+](=O)([O-])c1c(F)cccc1F` (configuration not stated), the entry is “inactive”. Regarding `CNC(=O)[C@@H]1C[C@@H](O)CN1C1CCN(C(=O)C2(c3ccccc3)CC2)CC1`, the “activity change, negative = inhibition” value is -7.73% (inactive). As to `COc1ccccc1CC(=O)N1CCc2c(nc3cc(-c4ccccc4Cl)[nH]n3c2=O)C1`, the call was inactive.

For `CCCc1nc(C(=O)N2CCC3(CCCNC3)C2)cs1` (configuration not stated), the result was inactive.

With `CCOc1ccc(CCNC(=O)c2cc3ccccc3n2Cc2cccc(C)c2)cc1OCC`, the “activity change, negative = inhibition” value is -6.04% (inactive). Take `Cc1cc(C)nc(NS(=O)(=O)c2ccc(NC(=O)c3cc(=O)c4ccc(C)c(C)c4o3)cc2)n1`: the “activity change, negative = inhibition” value is -9.45% (inactive). Still for that read-out and setting: as for `COCCNc1ncnc2c1c(-c1ccccc1)cn2-c1ccc(C)c(Cl)c1`, the figure is -18.5% (inactive). As for `Cc1ccc(-c2ccccc2CN2CCN([S+](=O)([O-])c3cccc(C(F)(F)F)c3)CC2)cc1Cl`, the molecule was called inactive. With `Cc1c(Cl)cccc1NC(=O)N1CCN(C(=O)c2nsc3ccccc23)CC1`, the “activity change, negative = inhibition” value is -22.7% (inactive). On to `CCN(CC)c1cc(CCC(=O)NCc2cc(F)ccc2F)ccn1`, for which the molecule was classed as inactive.

`CCS(=O)(=O)N1CCc2cc(C(=O)NCc3ccc(OC)cc3)ccc21`: the “activity change, negative = inhibition” value was -17.8% (inactive).

Consider `O=C(Nc1nc(-c2ccccc2)cs1)c1ccncc1NS(=O)(=O)c1ccc(-c2ccccc2)cc1`, for which the molecule was called inactive. As to `O=C(Cn1nc2c(cc1=O)CCCCC2)NC1CCN(C(=O)c2cc3ccccc3[nH]2)CC1`, the “activity change, negative = inhibition” value was 4.65% (inactive). For `FC(F)(F)c1cccc(N2CCN(C(=S)Nc3ccncc3)CC2)c1`, the “activity change, negative = inhibition” value is 0.924% (inactive). Turning to `O=C(CSc1nccn1Cc1ccc(Cl)cc1)NCc1ccccc1`, the “activity change, negative = inhibition” value is -0.86% (inactive). `COc1cccc(-c2cn3c(n2)N(C(=O)c2cnccn2)CCC3)c1`: the “activity change, negative = inhibition” value was 5.42% (inactive). The same measure, in the same setting: as for `O=C(CSc1oc(-c2ccc(F)cc2)nc1S(=O)(=O)c1ccc(Br)cc1)NC1CCCCC1`, the figure is -29.8% (inactive); as for `C/C(=C\CC[C@@H](C)[C@H]1CC(O)[C@@]2(C)C3CC[C@H]4C(C)(C)[C@@H](OC5OCC(O)C(O)C5OC5OC(CO)C(O)C(O)C5O)CC[C@@]45C[C@@]35CC(O)[C@]12C)C(=O)O` (some centres not stated), -6.9% [at 10 µM] (inactive).
